Results taken from PubChem BioAssay AID1508622 (National Center for Advancing Translational Sciences (NCATS), 2021).
Activity calls are given as the source filed them. The call rests on the fitted dose curve; in most records, active means well fitted activation curve with a large enough effect; inconclusive means small, poorly fitted or top-dose-only effect; inactive means no such curve, though single readings can be large or run the other way.

Experiment: Confirmatory qHTS for Identification of Small Molecule Activators of Huntingtin-Antisense Promoter Activity
Conditions: HEK293 HTT-AS promoter firefly luciferase reporter, 24 h; series mostly up to 57.5 µM
Text: Assay Provider: Russell L. Margolis M.D.
Department Neurology, Johns Hopkins University School of Medicine, Baltimore, MD
Huntington's Disease (HD) is a neurodegenerative disorder caused by a CAG repeat expansion in exon 1 of huntingtin (HTT). While there are currently no disease-modifying treatments for HD, recent efforts have focused on development of nucleotide-based therapeutics to lower HTT expression. As an alternative to siRNA or oligonucleotide methods, we hypothesized that suppression of HTT expression might be accomplished by small molecules that either (1) directly decrease HTT expression by suppressing HTT promoter activity or (2) indirectly decrease HTT expression by increasing the promoter activity of HTT-AS, the gene antisense to HTT that appears to inhibit expression of HTT.
We developed and employed a high throughput screen for modifiers of HTT and HTT-AS promoter activity using luminescent reporter HEK293 cells; of the 52,041 compounds tested, we identified 898 replicable hits. We used a rigorous stepwise approach to assess compound toxicity and the capacity of the compounds to specifically lower huntingtin protein in 5 different cell lines, including HEK293 cells, HD lymphoblastoid cells, mouse primary neurons, HD iPSCs differentiated into cortical-like neurons, and HD hESCs. We found no compounds which were able to lower huntingtin without lowering cell viability in all assays, though the potential efficacy of a few compounds at non-toxic doses could not be excluded.
SEQUENCE No. (1, 2, 3, etc.); […] (e.g., Cells, Incubation, Reagent, etc.); VALUE and DESCRIPTION.
1; Reagent; 4 uL; 2,500 Hek293 luciferase reporter cells per wells
3; Compound; 23 nL; Control inhibitor / compound library
5; Reagent; 2.5 uL; Firefly Luc reagent; Dual-Glo Luciferase Reporter Assay System (Promega)
6; Time; 10 min; room temperature incubation
7; Detection; Luminescence; FLuc
NOTES (numbers refer to sequence above)
1; High-throughput screening, measuring luminescence from a Hek293 luciferase reporter, was performed in 1,536 well white-walled tissue-culture treated plates. 2,500 cells were plated in 4 uL of Opti-MEM per well using a Multidrop Combi Reagent Dispenser (ThermoFisher).
2; Assay plates were cultured for 24 hours.
3; Control inhibitor (PTC124; final concentration of 50 uM) and compound library (at final concentrations of 460 nM - 57.5 uM) were added to the assay plate using the Kalypsis Pintool Robotic System equipped with 1536 pinheads.
4; Cells were then incubated for 24 hours at 37C prior to luminescence measurements.
5; In all cases, luminescence was measured using the Dual-Glo Luciferase Reporter Assay System (Promega) following the manufacturer's instructions.
6; Room temperature incubation.
7; Luminescence signal was obtained using the PerkinElmer ViewLux plate reader. Results were normalized to vehicle control (0% activity) and zero RLU (-100% activity).

| Structure (SMILES) | outcome |
| --- | --- |
| CSc1ccc(CN2CCN(C(=O)COc3cccc(C)c3)CC2)cc1 | inactive |
| N#Cc1ccccc1NC(=O)c1cccn(Cc2ccccc2)c1=O | inactive |
| CCN(CC)C(=O)N[C@@H]1C=C2c3cccc4[nH]cc(c34)C[C@@H]2N(C)C1 | inactive |
| O=c1c2ccccc2nc(/C=C\c2ccc(F)cc2)n1-c1ccccc1F | inactive |
| Cc1ccc(-n2c(/C=C\c3ccc(F)c(F)c3)nc3ccccc3c2=O)c(C)c1 | inactive |
| COc1ccc(-n2c(/C=C\c3ccccc3F)nc3ccccc3c2=O)cc1OC | inactive |
| O=C(N[C@H]1CN2CCC1CC2)c1ccc(Cl)cc1 | inactive |
| Cc1ccccc1Cn1cccc(C(=O)Nc2nc3ccccc3s2)c1=O | inactive |
| O=c1c2ccccc2nc(/C=C/c2cccc3ccccc23)n1-c1ccccc1Cl | inactive |
| Nc1c(C(=O)Nc2ccc(Cl)c(C(F)(F)F)c2)sc2nc3c(cc12)N1CCC3CC1 | inactive |
| Cc1cc(-n2c(/C=C/c3ccc(Br)s3)nc3ccccc3c2=O)ccc1Br | inactive |
| CC(C)(O)C=CC(=O)[C@](C)(O)[C@H]1[C@H](O)C[C@]2(C)[C@@H]3CC=C4[C@@H](C=C(O)C(=O)C4(C)C)[C@]3(C)C(=O)C[C@@]12C | inactive |
| CC(C)N[C@@H]1CCn2c(=O)[nH]c3cccc(c32)[C@@H]1O | inactive |
| CCOc1ccc(NC(=O)c2cccn(Cc3cccc(Cl)c3)c2=O)cc1 | inactive |
| CCCCc1ccc(NC(=O)c2cccn(Cc3ccc(Cl)cc3)c2=O)cc1 | inactive |
| Cc1cccc(-n2c(/C=C\c3cccc(Br)c3)nc3ccccc3c2=O)c1 | inactive |
| CCCOc1ccc(C2SCC(=O)Nc3c2c(C)nn3-c2cccc(C)c2)cc1OC (configuration not stated) | inactive |
| COC(=O)c1ccc(NC(=O)c2cccn(Cc3ccccc3C)c2=O)cc1 | inactive |
| CCN(CC)C(=O)c1ccc(NC(=O)CCn2nc(-c3ccc(Cl)cc3)c3ccccc3c2=O)cc1 | inactive |
| COc1cccc(C2SCC(=O)Nc3c2c(C)nn3-c2ccc(C)c(Cl)c2)c1OC (configuration not stated) | inactive |
| Cc1ccc(-n2c(/C=C/c3ccc(Br)s3)nc3ccccc3c2=O)cc1 | inactive |
| CCOC(=O)c1ccc(NC(=O)c2cccn(Cc3ccccc3F)c2=O)cc1 | inactive |
